Compound activity from PubChem BioAssay.
Most compounds without a hit are left out; they make up all but 12% or so of the library.
PostGolgi yeast = growth inhibition of a yeast mutant, post-Golgi transport screen | AID 739 | inhibition, % at 10 µM | post-Golgi transport phenotypic cell assay | 0.9% of 98,000 active;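 also: yeast cells grown in 1536-well plates; yeast grown about 18 h at 30C before absorbance read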
PLAP activator = human PLAP activation | 1.2% of 96,000 active | P05187 | AID 696 | purified PLAP enzyme, luminescent substrate read-out; hits give high values | activation fold at 20 µM; in the data active = activation fold above about 2
Target sequence (P05187 whole entry, looked up): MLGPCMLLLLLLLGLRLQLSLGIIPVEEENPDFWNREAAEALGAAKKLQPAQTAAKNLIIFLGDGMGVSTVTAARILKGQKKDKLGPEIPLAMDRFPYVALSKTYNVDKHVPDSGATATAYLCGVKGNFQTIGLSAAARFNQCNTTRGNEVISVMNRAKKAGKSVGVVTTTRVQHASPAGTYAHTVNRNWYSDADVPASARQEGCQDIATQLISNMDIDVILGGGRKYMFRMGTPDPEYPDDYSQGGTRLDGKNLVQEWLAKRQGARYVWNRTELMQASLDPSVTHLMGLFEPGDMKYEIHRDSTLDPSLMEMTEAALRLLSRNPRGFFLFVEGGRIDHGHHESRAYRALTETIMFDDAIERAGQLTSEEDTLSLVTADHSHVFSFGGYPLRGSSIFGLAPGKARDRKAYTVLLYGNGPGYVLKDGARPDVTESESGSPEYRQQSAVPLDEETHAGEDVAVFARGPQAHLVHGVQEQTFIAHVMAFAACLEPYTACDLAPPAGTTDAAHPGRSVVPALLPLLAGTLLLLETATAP
D1 allo mod = D1 dopamine receptor (human) allosteric modulation; P21728; HEK293 D1, CRE-luciferase, dopamine EC30 potentiation; actives deviate in either direction; 5.9% of 58,000 active; B-score at 10 µM;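 active = luminescence count or its row- and column-corrected plate score outside the 99.7% band of the plate's sample wells, on either side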
Cav3 T inh = inhibitors of human Cav3.2 T-type calcium channel; B-score at 10 µM; 4% of 100,000 active; Cav3.2-expressing cells, Fluo-4 calcium fluorescence FDSS; hits give low values;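 active = single-dose well whose peak fluorescence ratio is a statistical outlier from its plate by either plate-standardised score or position-corrected B-score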
PostGolgi ctrl = growth of the yeast control strain, post-Golgi counter-screen; efflux-deficient yeast background strain, growth absorbance A615, 16 h; inhibition, % at 10 µM; 5% of 98,000 active
hDAT+cocaine = modulates human dopamine transporter uptake under cocaine; Q01959; LLC-PK1 hDAT cells, [14C]-dopamine uptake with cocaine IC80; actives deviate in either direction; B-score at 10 µM; 1.3% of 110,000 active; AID 449768;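 active = Z score or B-score, a plate-position-corrected score, falls beyond the plate's 99.7% confidence bounds, in either direction; inactive = both scores lie inside the 99.7% bounds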;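 also: scored against the spread of the other compound wells on the same plate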
D1 PAM confirm = D1 receptor (human) allosteric modulation, confirmed. shares compounds with D1 allo mod. HEK293 D1 CRE-luciferase, dopamine EC30 potentiation; hits give high values. luminescence at 10 µM. 88% of 2,200 active;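 active = luminescence in either of two replicates above the same-plate mean plus 3 SD of the low-dose dopamine control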
D1 ag no DA = secondary test of D1 modulators: activity without dopamine; shares compounds with D1 allo mod; HEK293 D1 CRE-luciferase, luminescence, no dopamine; hits give high values; luminescence at 10 µM; 0.8% of 1,900 active; AID 646; in the data active = luminescence above about 3900
Isoprot counter = counter-screen for D1 modulators: isoproterenol response in HEK293 cells; shares compounds with D1 allo mod; HEK293 D1 CRE-luciferase, isoproterenol EC30 counter-screen; calls only at 10 µM; 63% of 2,200 active; AID 647;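 active = luminescence in either replicate above plate mean of wells with a partly effective reference agonist dose plus 3 SD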;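 also: isoproterenol raises cAMP through native beta-adrenoceptor Gs so signal bypasses D1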
* hit, by the source's call. Rule as the data show it, unless noted: active = inhibition above about 30%; inactive = the rest.

What do the screens show for `COc1ccc(NC(=O)CN2CCN(CC(=O)Nc3ccccc3Cl)CC2)cc1Cl`?
PostGolgi yeast: 11; PLAP activator: 1.5; D1 allo mod: 0.45; Cav3 T inh: -1.7; PostGolgi ctrl: 2; hDAT+cocaine: 0.97

How did O=C(c1c(Cl)nc2sccn12)N1CCN(c2cccc(Cl)c2)CC1 do in these assays?
PostGolgi yeast: -5; PLAP activator: 1.5; Cav3 T inh: -2; PostGolgi ctrl: 27; hDAT+cocaine: 0.31

Results for CN1C(=O)C(C(=O)NC(C)(C)C)C2c3ccccc3OC13CCCCC23 (stereo not drawn) ?
PostGolgi yeast: 5; PLAP activator: 1.3; D1 allo mod: 0.63; Cav3 T inh: 0.055; PostGolgi ctrl: 13; hDAT+cocaine: 0.31

Results for CCn1c(SCc2nc(-c3ccc(OC)c(OC)c3)no2)nnc1-c1cccs1 ?
PostGolgi yeast: 5; PLAP activator: 1.7; D1 allo mod: 5.3*; Cav3 T inh: 0.49; PostGolgi ctrl: 4; hDAT+cocaine: 1.9; D1 PAM confirm: 11432*; D1 ag no DA: 1604; Isoprot counter: active

Results for COC(=O)c1sccc1NC(=O)c1ccncc1 ?
PostGolgi yeast: -2; PLAP activator: 1.1; D1 allo mod: 11*; Cav3 T inh: -0.38; PostGolgi ctrl: 2; hDAT+cocaine: -0.39; D1 PAM confirm: 14580*; D1 ag no DA: 1608; Isoprot counter: active

Results for Cc1noc(C)c1CSc1ncnc2sc(C)c(C)c12 ?
PostGolgi yeast: 0; PLAP activator: 1; D1 allo mod: 5.2*; Cav3 T inh: 0.026; PostGolgi ctrl: 17; hDAT+cocaine: -1.4; D1 PAM confirm: 10232*; D1 ag no DA: 1588; Isoprot counter: active

What do the screens show for `CCSc1nc2cc(OC)c(OC)cc2c(=O)n1CC`?
PostGolgi yeast: -2; PLAP activator: 1.5; D1 allo mod: 11*; Cav3 T inh: -0.43; PostGolgi ctrl: 24; hDAT+cocaine: -0.0074; D1 PAM confirm: 13604*; D1 ag no DA: 1368; Isoprot counter: active

Results for CNC(=O)N(C1=NCC(C)S1)c1ccc(F)cc1F (stereo not drawn) ?
PostGolgi yeast: -3; PLAP activator: 0.8; D1 allo mod: 5.3*; Cav3 T inh: 0.95; PostGolgi ctrl: 11; hDAT+cocaine: -0.08; D1 PAM confirm: 16972*; D1 ag no DA: 1640; Isoprot counter: active

What do the screens show for `CCc1c(C#N)c(SCCC(=O)Nc2ccc(F)cc2)nc2c1C(=O)CC(C)(C)C2`?
PostGolgi yeast: -12; PLAP activator: 1.2; Cav3 T inh: -1.9; PostGolgi ctrl: 10; hDAT+cocaine: 1.5

Results for c1cc2c(cc1C1=Nn3c(nnc3C3CCCCC3)SC1)OCO2 ?
PostGolgi yeast: 5; PLAP activator: 1; D1 allo mod: 28*; Cav3 T inh: -2.4; PostGolgi ctrl: 8; hDAT+cocaine: -0.24; D1 PAM confirm: 25488*; D1 ag no DA: 1768; Isoprot counter: active

Results for COc1ccc(N2CCN(c3ccc(NC(=O)c4ccc5c(c4)OCO5)cc3C#N)CC2)cc1 ?
PostGolgi yeast: 16; PLAP activator: 1; D1 allo mod: 6.4*; PostGolgi ctrl: 8; hDAT+cocaine: 0.34; D1 PAM confirm: 5936; Isoprot counter: inactive

Results for CSc1nnc2c3ccccc3n(Cc3ccccc3)c2n1 ?
PostGolgi yeast: 24; PLAP activator: 0.9; D1 allo mod: 10*; Cav3 T inh: -1; PostGolgi ctrl: 15; hDAT+cocaine: -0.55; D1 PAM confirm: 15672*; D1 ag no DA: 1436; Isoprot counter: active

Results for O=c1c2cc3ccccc3n2cnn1Cc1ccccc1F ?
PostGolgi yeast: 7; D1 allo mod: 3.1*; Cav3 T inh: -0.25; PostGolgi ctrl: 20; hDAT+cocaine: 0.25; D1 PAM confirm: 21084*; D1 ag no DA: 1636; Isoprot counter: active

What do the screens show for `Cc1nc2ccccc2nc1N1CCCCC1`?
PostGolgi yeast: 0; PLAP activator: 1; D1 allo mod: 1.2; Cav3 T inh: -0.25; PostGolgi ctrl: 17; hDAT+cocaine: 1.6

What do the screens show for `O=C1CCCC(O)=C1C(C#Cc1ccccc1)C1=C(O)CCCC1=O`?
PostGolgi yeast: 1; PLAP activator: 0.8; D1 allo mod: 3.6*; Cav3 T inh: 1.3; PostGolgi ctrl: 10; hDAT+cocaine: 1.2; D1 PAM confirm: 6888; D1 ag no DA: 1524; Isoprot counter: inactive

How did COc1cccc(CNCc2ccc(SC)cc2)c1OC do in these assays?
PostGolgi yeast: 2; PLAP activator: 1; Cav3 T inh: 0.05; PostGolgi ctrl: -5; hDAT+cocaine: -0.43

What do the screens show for `CNc1nc(C)c(C(=O)OCC(=O)OC)s1`?
PostGolgi yeast: -7; PLAP activator: 1; D1 allo mod: 9.4*; PostGolgi ctrl: 12; hDAT+cocaine: -0.43; D1 PAM confirm: 13828*; D1 ag no DA: 1716; Isoprot counter: inactive

How did O=C(NCc1cccs1)c1nn2cccnc2c1Cl do in these assays?
PostGolgi yeast: 0; PLAP activator: 0.7; D1 allo mod: 0.18; Cav3 T inh: 0.023; PostGolgi ctrl: 6; hDAT+cocaine: 0.035

Results for CC(C(=O)N1CCCc2ccccc21)N1CCN(S(=O)(=O)c2ccccc2F)CC1 (stereo not drawn) ?
PostGolgi yeast: 2; PLAP activator: 1.5; Cav3 T inh: 0.35; PostGolgi ctrl: 15; hDAT+cocaine: -0.2

How did CCOC(=O)N1CCN(C(=O)c2ccc(Cl)c(S(=O)(=O)Nc3ccccc3)c2)CC1 do in these assays?
PostGolgi yeast: 0; PLAP activator: 1.4; D1 allo mod: 6.1*; Cav3 T inh: 2.4; PostGolgi ctrl: 8; hDAT+cocaine: 1.1; D1 PAM confirm: 15076*; D1 ag no DA: 1588; Isoprot counter: inactive

How did Cc1cc(C)c(S(=O)(=O)c2ccccc2)c(N(C)C)n1 do in these assays?
PostGolgi yeast: 2; PLAP activator: 0.9; Cav3 T inh: -0.096; PostGolgi ctrl: 18; hDAT+cocaine: 0.28

Results for Cc1ccc(Nc2nc(OC(C(F)(F)F)C(F)(F)F)nc(N3CCOCC3)n2)cc1 ?
PostGolgi yeast: -9; PLAP activator: 1; D1 allo mod: -0.25; Cav3 T inh: -0.25; PostGolgi ctrl: -8; hDAT+cocaine: -1.3

What do the screens show for `COc1ccc(-c2cc(C(F)F)n3ncc(C(=O)N4CCSCC4)c3n2)cc1`?
PostGolgi yeast: 6; PLAP activator: 0.9; D1 allo mod: 5.2*; Cav3 T inh: -2; PostGolgi ctrl: 3; hDAT+cocaine: 0.043; D1 PAM confirm: 8908*; D1 ag no DA: 1552; Isoprot counter: active

What do the screens show for `Cn1c(=O)c2c(-c3ccc(C(C)(C)C)cc3)n(N3CCOCC3)cc2n(C)c1=O`?
PostGolgi yeast: -4; PLAP activator: 1.1; D1 allo mod: 3.8*; Cav3 T inh: -2.2; PostGolgi ctrl: 9; hDAT+cocaine: -0.36; D1 PAM confirm: 9948*; D1 ag no DA: 1848; Isoprot counter: inactive
